Inconclusive results are not listed. A number with no mark means an inactive call. Active and inactive are the calls of the source. Calls follow the shape of the dose curve; as a rule, active = well fitted inhibition curve with a large enough effect; inconclusive = small, poorly fitted or top-dose-only effect; inactive = no such curve, though single readings can be large or run the other way.
The compounds below were run on Zika virus NS2B-NS3 protease (unlinked complex) (assay: Primary screen GU Rhodamine qHTS for Zika virus inhibitors: Unlinked NS2B-NS3 protease assay (AID 1347159; also: nearly all actives have a fitted effect of over 60% in size)). Conditions: Recombinant ZIKV NS2B-NS3 protease, Rhodamine110 substrate fluorescence; series mostly up to 107 µM; activity change, negative = inhibition: at the top concentration.
Summary of the method: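 Noncovalent NS2B hydrophilic domain/NS3 protease complex (25 nM final) in 10 mM Tris-HCl pH 8.0, 0.01% Tween 20, preincubated 15 min with compounds (up to 114 microM), then 1.5 microM Rhodamine110 substrate. Fluorescence change over 15 min fitted to 4-parameter Hill.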
% is scaled to controls: 0 for no effect and ±100 for the full control effect; potency is read from the fitted curve at half-maximal effect.

| SMILES | activity change, negative = inhibition | Potency |
| --- | --- | --- |
| O=S(=O)(NC1CCNCC1)c1cc(S(=O)(=O)c2ccccc2)ccc1C(F)(F)F | 14.7% | – |
| Clc1ccc(CN[C@H]2CCN(c3ncc(Br)cn3)C2)c(Cl)c1 | 24.2% | – |
| CC(=O)OCC1=C[C@H](O)[C@@H]2C(C(=O)O)=CO[C@@H](O[C@@H]3O[C@H](CO)[C@@H](O)[C@H](O)[C@H]3O)[C@H]12 | 25.2% [at 57.1 µM] | – |
| CC(=O)c1c(O)cc2cccc3c2c1CC(C)(O)O3 (centres undefined) | – | 35.5 µM (active) |
| CC[C@H]1OC(=O)[C@H](C)[C@@H](OC2C[C@@](C)(OC)[C@@H](O)[C@H](C)O2)[C@H](C)[C@@H](OC2O[C@H](C)C[C@H](NC)[C@H]2O)[C@](C)(O)C[C@@H](C)CN(C)[C@H](C)[C@@H](O)[C@]1(C)O (some centres undefined) | 0% | – |
| C[C@H]1[C@H](C)CC[C@]2(C(=O)O)CC[C@]3(C(=O)O)C(=CCC4[C@@]5(C)CC[C@H](O[C@@H]6O[C@H](C)[C@@H](O)[C@H](O)[C@H]6O)C(C)(C)C5CC[C@]43C)[C@H]12 (some centres undefined) | 14.4% [at 32.5 µM] | – |
| Cc1cc(C)c(S(=O)(=O)N(Cc2ccc(-c3cccc(S(C)(=O)=O)c3)cc2)Cc2ccc(C(F)(F)F)o2)c(C)c1 | -3% | – |
| O=C1[C@H](O[C@@H]2O[C@H](CO)[C@@H](O)[C@H](O)[C@H]2O)Oc2ccccc2N1O | 7.76% | – |
| C=C1[C@@H]2CC[C@@]3(C)[C@H](c4ccoc4)OC(=O)C[C@]13O[C@H]1CC(=O)C(C)(C)[C@H](CC(=O)OC)[C@]12C | 7.64% [at 57.1 µM] | – |
| CC(C)(O)/C=C1/C(=O)C(C)(C)C(=O)C(C)(C)C1(O)O[C@@H]1O[C@H](COC(=O)c2cc(O)c(O)c(O)c2)[C@@H](O)[C@H](O)[C@H]1O (some centres undefined) | -2.63% [at 32.5 µM] | – |
| C=C1CC2(C(=O)O)CC1CCC2C1(C)CCCC2(C)C(=O)OC(O)C21 (centres undefined) | -4.22% | – |
| COc1cccc(-c2ccc([C@@H](Oc3cc(-c4ccc(C[C@H](N)C(=O)O)cc4)nc(N)n3)C(F)(F)F)cc2)c1 | – | 22.4 µM (active) |
| OC[C@H]1O[C@@H](n2cnc3c2NC=NC[C@H]3O)C[C@@H]1O | 13.5% | – |
| Cc1cc(Nc2ncc(Cl)c(Nc3ccccc3S(=O)(=O)C(C)C)n2)c(OC(C)C)cc1C1CCNCC1 | 39.4% | – |
| CNC(=O)Nc1ccc(OC)c(NC(=O)NC(=O)c2cc(F)c(F)cc2Cl)c1 | -19% | – |
| CCNC(=O)CCC/C=C\C[C@@H]1[C@@H](/C=C/C(O)CCc2ccccc2)[C@@H](O)C[C@@H]1O (some centres undefined) | -9.05% | – |
| OC[C@H]1O[C@@H](Oc2cc(O)cc(-c3cc4ccc(O)cc4o3)c2)[C@H](O)[C@@H](O)[C@@H]1O | -6.93% [at 57.1 µM] | – |
| CC(C)(O)c1ccc2c(c1)C(=O)CC1[C@](C)(CO)CCC[C@]21C (some centres undefined) | – | 31.6 µM (active) |
| O=C(NN1CCCCC1)c1nn(-c2ccc(Cl)cc2Cl)c(-c2ccc(C#Cc3ccc(C(F)(F)F)cc3)s2)c1CNS(=O)(=O)N1CCCC1 | 64.1% | – |
| C=CC(C)(O)CC/C=C(/C)C(=O)OC1C(OC2OCC(OC3OC(CO)C(O)C(O)C3O)C(OC3OCC(O)C(OC4OC(C)C(O)C(O)C4O)C3O)C2O)COC(OC(=O)C23CCC(C)(C)CC2C2=CCC4C5(C)CCC(OC6OC(CO)C(OC7OC(CO)C(O)C(OC8OCC(O)C(O)C8O)C7O)C(O)C6O)C(C)(C)C5CCC4(C)C2(C)CC3O)C1O (centres undefined) | 23.5% [at 19.1 µM] | – |

| SMILES | activity change, negative = inhibition | Potency |
| --- | --- | --- |
| O=C1CC(c2ccc([N+](=O)[O-])cc2)=NN1c1ccccc1 | – | 39.8 µM (active) |
| CC1=C(C)C(=O)OC(C(C)(O)C2CCC3C4CC=C5CC(OC6OC(COC7OC(CO)C(O)C(O)C7O)C(O)C(O)C6O)CC(O)C5(C)C4CCC32C)C1 (centres undefined) | 8.69% [at 32.5 µM] | – |
| C[C@@H]1CC[C@]2(C(=O)O[C@@H]3O[C@H](CO)[C@@H](O)[C@H](O)[C@H]3O)CC[C@]3(C)C(=CCC4[C@@]5(C)C[C@@H](O)[C@H](O)C(C)(C)C5CC[C@]43C)C2[C@]1(C)O (some centres undefined) | 25.6% [at 32.5 µM] | – |
| COC(=O)c1cc(CN2CCN(C(=N)N)CC2)cc(C(=O)N2CCN(C(=O)c3ccc(C(=N)N)cc3)CC2)c1 | -8.8% | – |
| CO[C@@H]1COCC[C@@H]1N[C@@H]1CC[C@@](C(=O)N2CCc3ncc(C(F)(F)F)cc3C2)(C(C)C)C1 | 18.2% [at 32.5 µM] | – |
| CC(O)(CC(=O)O)CC(=O)O[C@@H]1[C@@H](O)[C@H](OCCc2ccccc2)O[C@H](CO)[C@H]1O (some centres undefined) | 5.64% [at 57.1 µM] | – |
| Cc1[nH]cnc1C1CCN(c2nc3cccc4c3n2CCC4=O)CC1 | -1.86% | – |
| O=C(OCc1cccc(O)c1O[C@@H]1O[C@H](CO)[C@@H](O)[C@H](O)[C@H]1O)C1(O)C(=O)C2C=CC1C1C=CC(=O)C(O)(C(=O)OCc3cccc(O)c3O[C@@H]3O[C@H](CO)[C@@H](O)[C@H](O)[C@H]3O)C21 (some centres undefined) | 11% [at 32.5 µM] | – |
| C=C[C@H]1[C@H](O[C@@H]2O[C@H](CO)[C@@H](O)[C@H](O)[C@H]2O)OC=C2C(=O)OCC[C@]21O | – | 35.5 µM (active) |
| CO/N=C(/C(=O)N[C@@H]1C(=O)N2C(C(=O)O)=C(CSC(=O)c3ccco3)CS[C@H]12)c1csc(N)n1 | – | 35.5 µM (active) |
| COC(=O)[C@@]1(O)C=CC[C@@H]2[C@@]3(C)C[C@@H](c4ccoc4)OC(=O)[C@H]3CC[C@]21C | 28.4% | – |
| CC(=O)N[C@H]1CCN(c2ccc(C3=NOC(CN[S+](=O)([O-])C(C)C)C3)cc2F)C1 (some centres undefined) | 19.2% | – |
| C[C@H]1[C@H](C)CC[C@]2(C(=O)O)CC[C@]3(C)C(=CC[C@@H]4[C@@]5(C)C[C@@H](O)[C@H](O)[C@@](C)(CO)[C@@H]5CC[C@]43C)[C@H]12 | 2.82% | – |
| COc1cc(C)c(C(=O)O[C@H]2[C@@H](O)[C@H](n3ccc(=O)[nH]c3=O)O[C@@H]2CO)c(OC)c1 | 23.6% [at 57.1 µM] | – |
| COC(=O)C1=CO[C@@H](O[C@@H]2O[C@H](CO)[C@@H](O)[C@H](O)[C@H]2O)[C@@H]2[C@@H](C(=O)OC)[C@@H](O)C(O)[C@H]12 (some centres undefined) | 2.92% [at 57.1 µM] | – |
| Cc1cc(C)cc(NC(=O)Cc2ccc(OC(C)(C)C(=O)O)cc2)c1 | 12.3% | – |
| Cc1ccc(C(=O)Nc2ccc(Oc3cc4cnn(C)c4cc3-c3cn[nH]c3)c(F)c2)c(=O)n1-c1ccc(F)cc1 | 11.5% | – |
| CC(/C=C/C1(O)C(C)(C)CC(O)CC1(C)O)OC1OC(CO)C(O)C(O)C1O (centres undefined) | 8.33% [at 57.1 µM] | – |
| C=C1[C@H]2[C@H](O[C@@H]3O[C@H](COC(=O)/C=C/c4cc(OC)c(O)c(OC)c4)[C@@H](O)[C@H](O)[C@H]3O)OC=C(C(=O)O)[C@H]2C[C@@H]1O | -22.9% [at 32.5 µM] | – |
